PubChem BioAssay AID1259343 (VanderVen Lab, College of Veterinary Medicine, Cornell …, 2017)
About 2,900 (47%) of roughly 6,200 compounds were called active. No stated cut-off is given here; in the data, active means inhibition above about 50%; inactive means the rest. The set was probably picked from earlier hits. This is one part of the list.

Assay: Mycobacterium tuberculosis growth inhibition, primary screen (AID 1259343)
Conditions: inhibition: at 10 µM, hits give high values; outcome: 10 uM

Row | Compound | inhibition
1 | CC(C)(C)c1csc(NC(=O)C23CC4CC(CC(C4)C2)C3)n1 | 61.1% (active)
2 | CCNC(=O)c1cc(N2CCC(c3ccc(OC)cc3)C2)ccn1 (centres undefined) | -14.2% (inactive)
3 | CS(=O)(=O)Nc1ccc(/C=C/C(=O)NCCc2cccc(F)c2)cc1 | 52.3% (active)
4 | CC(O)c1cnc(-c2ccc(Br)cc2)s1 (centres undefined) | 35.9% (inactive)
5 | S=P(NN=C1CCSC1)(c1ccccc1)c1ccccc1 | 62.1% (active)
6 | C=Cc1ccc(Cn2c(C)c(C(=O)Nc3ccc(OC)cc3)sc2=O)cc1 | 2.61% (inactive)
7 | Cc1cccc(N2CCN(c3ccc4nnc(C5CC5)n4n3)CC2)c1C | 85.7% (active)
8 | Cc1oc(-c2ccccc2)nc1C(=O)NCC1CCCCC1 | 16.3% (inactive)
9 | COc1ccccc1OCCCOc1ccccc1F | 80% (active)
10 | c1cnn(-c2cncc(NCC3CCCCCCC3)n2)c1 | 49.9% (inactive)
11 | C=C1C2CC[C@@]3(C)[C@H](c4ccoc4)OC(=O)C[C@]13O[C@H]1CC(O)C(C)(C)C(CC(=O)OC)[C@@]21C (some centres undefined) | 79.9% (active)
12 | CN(C(=O)c1ccccc1)c1nnc(C23CC4CC(CC(C4)C2)C3)s1 | 70% (active)
13 | CCN(CC(=O)Nc1ccc(C#N)cc1)C1CCCCC1 | -29.6% (inactive)
14 | CCc1ccc(/C=C/c2nc3ccccc3[nH]c2=O)cc1 | 26.4% (inactive)
15 | COc1ccc(CC(N)c2csc(Nc3cc(Oc4ccccc4)ncn3)n2)cc1 (centres undefined) | 56.6% (active)
16 | Cc1cc(C2=NNC(=NCC3CCCO3)SC2)c(C)n1Cc1cccs1 (centres undefined) | 23.6% (inactive)
17 | N#Cc1ccc(Nc2ccc(Cl)cc2)cc1 | 3.65% (inactive)
18 | Cc1ccc(-c2cc(C(=O)N3CCCC3C3CCCC3)n[nH]2)s1 (centres undefined) | 31.1% (inactive)
19 | CC(=NNc1nc(C)cc(C)n1)c1cc2c(ccc3ccccc32)o1 | 16.4% (inactive)
20 | CC(NC(=O)c1cccs1)C12CC3CC(CC(C3)C1)C2 (centres undefined) | 67.3% (active)
21 | CC(C)CNC(=O)C(=O)NCCCc1ccc(N(C)C)cc1 | 33% (inactive)
22 | O=C(/C=C/c1ccc([N+](=O)[O-])s1)Nc1ccc(F)cc1F | 99.5% (active)
23 | COCC(=O)N1CCC(C(=O)Nc2ccc(-c3cccc(C)c3)cc2)CC1 | inactive
24 | COc1ccc(-c2nc(CN3CCN(c4nc5ccccc5s4)CC3)c(C)o2)c(OC)c1 | 15.8% (inactive)
25 | N#Cc1nc(NC(=O)C2CC2c2ccc(Br)cc2)[nH]c1C#N (centres undefined) | 81.5% (active)

Row | Compound | inhibition
26 | O=C(CCl)N1CCN(Cc2ccc(Cl)s2)CC1 | -19.9% (inactive)
27 | CSc1ccc(NC(=O)CC2(C(=O)O)CCCC2)cc1 | 85.9% (active)
28 | O=C(Cn1nnc(-c2ccccc2Cl)n1)Nc1ccc(I)cc1 | 32.1% (inactive)
29 | CCCOC1CCCN(Cc2nc(-c3cccc(Cl)c3)no2)C1 (centres undefined) | 68.8% (active)
30 | O=C1/C(=C\c2ccc(O)c(Cl)c2)CS(=O)(=O)C/C1=C/c1ccc(O)c(Cl)c1 | -0.82% (inactive)
31 | O=C(CCl)N1CCN(Cc2c(F)cccc2Cl)CC1 | 66.2% (active)
32 | O=c1c2ccccc2nnn1Cc1ccc(Cl)cc1 | 103% (active)
33 | Clc1ccc(C(Cn2ccnc2)OCc2c(Cl)cccc2Cl)c(Cl)c1 (centres undefined) | -47.1% (inactive)
34 | COc1cccc(-c2cc(CC(=O)N3c4ccccc4CC3C)no2)c1 (centres undefined) | 38.3% (inactive)
35 | Cc1cc(=O)[nH]c2sc(C(=O)Nc3ccc(Br)cc3)c(N)c12 | 79.5% (active)
36 | NC(=S)c1cc2ccccc2oc1=O | 101% (active)
37 | Cc1cc(Cl)ccc1OCC(O)CN1CCN(c2ccccc2)CC1 (centres undefined) | 51.6% (active)
38 | CC(C)Oc1cccc(CN2CCN(c3ccnc(N(C)C)n3)CC2)c1 | 91% (active)
39 | FC(F)(F)c1cc(-c2ccco2)nc(NCC2CCCO2)n1 (centres undefined) | 28.3% (inactive)
40 | COc1ccc(-c2cn3c(C(=O)Nc4nccs4)csc3n2)cc1 | 10.8% (inactive)
41 | COC(=O)C1=C(OC)C(=O)OC12C=CC(=O)C=C2 | -11.4% (inactive)
42 | CCC(=O)c1ccc(OCc2cc(-c3ccccc3)on2)cc1 | 92.5% (active)
43 | O=C1NC(=O)C(=Cc2cccs2)S1 | 42.2% (inactive)
44 | CCCCC1C=CCN1C(=O)c1c(O)cccc1O (centres undefined) | 3.76% (inactive)
45 | Cc1coc2c1C(=O)C(=O)c1c-2ccc2c1CCCC2(C)C | 58.8% (active)
46 | O=C(Nc1cccc(-c2ccco2)c1)C1CCN(C(=O)Cc2ccsc2)CC1 | 95.1% (active)
47 | Cn1c(=O)c2c(S(C)=O)snc2n(C)c1=O (centres undefined) | 100% (active)
48 | Cc1ccc(Cc2nc(CSCCc3ccccc3)cs2)cc1 | 63.4% (active)
49 | COc1cc(/C=C/CN2CCCC(C(=O)Nc3ccc(-c4ccco4)cc3)C2)ccc1O (centres undefined) | 45.7% (inactive)
